Screening results deposited in PubChem BioAssay by National Center for Advancing Translational Sciences (NCATS).
Only some compounds are listed: those with a hit (about 19% of all), similar ones and a draw of the others.
ELG1 DNA repair = qHTS screen for small molecules that inhibit ELG1-dependent DNA repair in human embryonic kidney (HEK293T) cells expressing luciferase-tagged ELG1. AID 504467, 2011. hit rate 2.3% among 330,000. HEK293T ELG1-luciferase reporter, luminescence, 16 h; DNA damage induced by 5-fluorouridine. Potency, µM (series often up to 46.1 µM), actives largely listed as inhibitors; also: nearly all actives have a fitted effect of over 55% in size
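Cells (2,000 per well) received 5-fluorouridine plus test compound or DMSO and were incubated 16 hr at 37 °C, 5% CO2. Luciferase activity was read by luminescence 30 min after ONE-Glo addition; signal suppression marked inhibition of damage-induced ELG1 function.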
Giardia killer = Small Molecules that selectively kill Giardia lamblia: qHTS; Giardia lamblia trophozoite viability; activity change, % at 7.66 µM, hits read low; hit rate 0.15% among 340,000; AID 540267, 2011; in the data active = activity change below about -80%; inconclusive = between about -30% and that limit;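 also: parasites exposed to compound for two days anaerobically before the ATP read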
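Viability, read as ATP luminescence: trophozoites at 100 cells/well, compound added, 48 hrs anaerobic at 37 deg C, then 15-30 min room-temperature development before reading.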
DT40 TDP1 CPT = qHTS for Inhibitors of human tyrosyl-DNA phosphodiesterase 1 (TDP1): qHTS in cells in presence of CPT; Potency, µM (doses to about 46.2 µM), actives largely listed as inhibitors; AID 686979, 2013; hit rate 12% among 420,000; chicken DT40 Tdp1-/-;hTDP1 cells + 20 nM CPT, ATP luminescence, 48 h; also: nearly all actives have a fitted effect of over 55% in size
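Cell growth measured by CellTiter-Glo luminescence after a minimum 48 h, 37 C compound exposure with 20 nM CPT in Tdp1-knockout DT40 cells stably expressing hTDP1, seeded 400/well; qHTS titration format.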
TDP1 cell noCPT = qHTS for Inhibitors of human tyrosyl-DNA phosphodiesterase 1 (TDP1): qHTS in cells in absence of CPT; DT40 Tdp1-/- hTDP1 cells, no CPT, ATP luminescence, 48 h; hit rate 15% among 420,000; AID 686978, 2013; Potency, µM (doses to about 46.2 µM), most hits filed as inhibitors; also: nearly all actives have a fitted effect of over 55% in size
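Growth of hTDP1-complemented DT40 Tdp1-knockout cells is measured by ATP luminescence after at least 48 hr compound exposure at 37 °C, with DMSO substituting for the 20 nM CPT used in the parallel screen.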
TDP1 block = qHTS Assay for Inhibitors of Tyrosyl-DNA Phosphodiesterase (TDP1); AID 485290, 2010; Potency, µM (titrated, usually from 130 µM), usual class: inhibitors; recombinant TDP1, AlphaScreen DNA substrate cleavage; hit rate 0.28% among 350,000; also: nearly all actives have a fitted effect of over 40% in size
Target sequence (Q9NUW8 whole entry, looked up): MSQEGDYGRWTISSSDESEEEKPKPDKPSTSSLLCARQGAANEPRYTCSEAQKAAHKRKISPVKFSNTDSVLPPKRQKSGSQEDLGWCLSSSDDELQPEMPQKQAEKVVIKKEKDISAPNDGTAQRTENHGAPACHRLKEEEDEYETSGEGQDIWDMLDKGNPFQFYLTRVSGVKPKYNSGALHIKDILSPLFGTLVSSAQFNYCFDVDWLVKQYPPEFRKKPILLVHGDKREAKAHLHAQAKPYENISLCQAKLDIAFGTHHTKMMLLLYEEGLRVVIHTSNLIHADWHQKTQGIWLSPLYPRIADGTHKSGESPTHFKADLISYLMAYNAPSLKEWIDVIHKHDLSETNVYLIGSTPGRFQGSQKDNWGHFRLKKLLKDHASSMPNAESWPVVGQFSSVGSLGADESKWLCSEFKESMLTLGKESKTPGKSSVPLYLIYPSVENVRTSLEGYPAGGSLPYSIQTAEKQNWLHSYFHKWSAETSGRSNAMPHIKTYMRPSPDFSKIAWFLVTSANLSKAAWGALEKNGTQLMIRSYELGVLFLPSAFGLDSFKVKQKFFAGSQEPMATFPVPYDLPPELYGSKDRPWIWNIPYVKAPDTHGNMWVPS
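AlphaScreen read-out: signal falls as enzyme removes the 3' tyrosine-FITC from a 5'-biotinylated DNA oligo (15 nM, 5 min, RT). Enzyme was E. coli-made recombinant Tdp1 at 1 nM, exposed to compound for 15 min beforehand; beads 10 ug/ml, 10 min.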
IL1B secr inh = qHTS for Inhibitors of Inflammasome Signaling: IL-1-beta AlphaLISA Primary Screen; activity change, % at 57.5 µM; THP-1 LPS/ATP IL-1B secretion, AlphaLISA, 16 h; hits give low values; hit rate 4.7% among 360,000; in the data active = activity change below about -50%; inconclusive = mostly about -30% to -49%
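THP-1 cells pretreated 1 hr with compounds (up to 57.5 uM final), then stimulated with LPS (250 ng/mL final) plus ATP (1.25 mM final); secreted IL-1B measured by AlphaLISA after 16 hr, decreased signal indicating inhibition.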
Hits are given with their value; n = inactive; u = inconclusive; x = not tested or not shown; [ ] = remark or other dose. Unless noted, calls follow the shape of the dose curve; as a rule, active = well fitted curve in the direction sought with a large enough effect; inconclusive = small, poorly fitted or top-dose-only effect, or another doubt; inactive = no such curve, though single readings can be large; an effect the other way counts as inactive or inconclusive.

SMILES	ELG1 DNA repair	Giardia killer	DT40 TDP1 CPT	TDP1 cell noCPT	TDP1 block	IL1B secr inh
Cc1ccc(Cn2cnc3ccccc32)cc1C	n	n	13µM	16.4µM	n	n
C=C[C@@]1(C)CC(=O)[C@@]2(O)[C@@]3(C)[C@@H](O)CCC(C)(C)[C@@H]3[C@H](OC(=O)CCN(C)C)[C@H](OC(C)=O)[C@@]2(C)O1	x	x	u	u	n	x
CCN1CCN(c2cc(C)c3cc(NC(=O)c4ccccc4F)ccc3n2)CC1	n	x	u	u	n	x
CC(/C=N/NC(=O)CSc1n[nH]c(=O)[nH]c1=O)=C\c1ccccc1	n	n	n	n	n	n
COc1ccc(CCNC(=O)c2ccc3c(c2)c(C)c(C)n3Cc2ccc(F)cc2)c(OC)c1OC	x	x	18µM	23µM	n	x
Cc1ccc(OCCCCn2cnc3ccccc32)cc1	u	n	16.4µM	20.6µM	n	n
CC(C)C(=O)N[C@H]1CCCN1C(=O)/C=C\c1ccccc1	x	x	x	x	n[21 µM]	x
CCC(=O)Nc1c2c(nn1-c1cccc(Cl)c1)CSC2	n	n	n	0.731µM	n	n
COCCCN1CC(=O)N2Cc3[nH]c4ccccc4c3C[C@H]2C1=O	n	n	n	n	x	n
COc1ccccc1OCc1ccc(C(=O)Nc2ccncc2)o1	u	n	u	21µM	n	n
Fc1ccc(NCc2nnc3n2CCCCC3)cc1Cl	x	x	n	n	n	x
S=C(NCc1ccncc1)Nc1cc(Cl)cc(Cl)c1	n	n	u	n	n	-54
Cc1ccc(CC(=O)N2CCC(c3nc4c(nnn4Cc4ccccc4)c(=O)[nH]3)CC2)cc1	n	n	n	n	n	u
COc1ccc(/C=N/Nc2cc(C)nc3ccccc23)cc1	n	n	u	u	n	-107
COc1ccc(S(=O)(=O)Nc2cccc(-c3ccc(N4CCCCCC4)nn3)c2)cc1	x	x	16µM	u	n	x
CC1=C(C(=O)Nc2ccccc2C)C(c2ccncc2)n2nc(SCc3ccccc3Cl)nc2N1 (stereo not given)	x	x	n	n	n	x
O=C(Nc1ccc(Cl)cc1)N1CCC(c2nc(-c3ccc(F)cc3)no2)CC1	n	n	10µM	11µM	n	u
C[C@H](CO)N1C[C@H](C)[C@@H](CN(C)C(=O)CN2CCOCC2)Oc2cc(Br)ccc2S1(=O)=O	x	x	n	n	x	n
COc1cc(N2C(=O)c3ccccc3C2=O)c2ncccc2c1	x	x	x	x	n	x
CCCCCCCOc1ccc(OC(=O)c2ccncc2)cc1	n	n	9.2µM	10.3µM	n	n
CC(CC(=O)Nc1ccc2c(c1)c(=O)n(C)n2Cc1ccc(F)cc1)c1ccccc1 (stereo not given)	x	x	21µM	21µM	x	n
O=C(CP(=O)(c1ccccc1)c1ccccc1)Nc1nc2ccc(Cl)cc2s1	n	n	u	u	n	n
CCn1cc(S(=O)(=O)c2ccccc2)c(=O)c2cc(F)c(N3CCN(c4ccccc4)CC3)cc21	x	x	u	u	n	x
COCCN1Cc2cccc(C(=O)Nc3ccc(C(=O)OC)cc3)c2C1=O	x	x	n	n	n	x
CCc1cccc(C)c1NC(=O)CN(C)Cc1cccc(F)c1	n	n	u	16µM	n	n
Cc1cccc(C2NC(c3cccc(C)c3)C([N+](=O)[O-])C(C)(C)C2[N+](=O)[O-])c1 (stereo not given)	n	n	u	16µM	n	n
COc1ccc2c(c1)c(C(O)CN1CCC(Cc3ccccc3)CC1)c(C)n2C (stereo not given)	n	n	u	u	n	-89.6
OC(c1cccc(Cl)c1)c1nc(-c2cccc3cccnc23)cs1 (stereo not given)	x	x	u	n	x	n
COc1ccc(N2CCN(CCCn3ccc(NC(=O)OCc4ccccc4)nc3=O)CC2)cc1	x	x	23µM	12µM	x	n
Cc1ccc(C(=O)NC2CC3CCCC(C2)N3C(=S)NCc2ccco2)cc1 (stereo not given)	u	u	n	n	n	n
